From PubChem BioAssay AID485344 (National Center for Advancing Translational Sciences (NCATS), 2010)
Out of some 340,000 compounds screened, about 6,900 (2%) were called active. The entries come from a sample that favours actives as a whole. Values without a mark were called inactive. No stated cut-off is given here; in the data, active means inhibition above about 30%; inactive means below that, where a call was filed.

What follows are compounds tested against D(2) dopamine receptor (Homo sapiens) (UniProt P14416) (assay: HTS Assay for Allosteric Antagonists of the Human D2 Dopamine Receptor: Primary Screen for Antagonists). Details: HEK293 TREx D2 cells, calcium flux, dopamine EC80; at 10 µM; stronger effect = higher value.
Sequence of D(2) dopamine receptor (Homo sapiens) (P14416 whole entry, looked up): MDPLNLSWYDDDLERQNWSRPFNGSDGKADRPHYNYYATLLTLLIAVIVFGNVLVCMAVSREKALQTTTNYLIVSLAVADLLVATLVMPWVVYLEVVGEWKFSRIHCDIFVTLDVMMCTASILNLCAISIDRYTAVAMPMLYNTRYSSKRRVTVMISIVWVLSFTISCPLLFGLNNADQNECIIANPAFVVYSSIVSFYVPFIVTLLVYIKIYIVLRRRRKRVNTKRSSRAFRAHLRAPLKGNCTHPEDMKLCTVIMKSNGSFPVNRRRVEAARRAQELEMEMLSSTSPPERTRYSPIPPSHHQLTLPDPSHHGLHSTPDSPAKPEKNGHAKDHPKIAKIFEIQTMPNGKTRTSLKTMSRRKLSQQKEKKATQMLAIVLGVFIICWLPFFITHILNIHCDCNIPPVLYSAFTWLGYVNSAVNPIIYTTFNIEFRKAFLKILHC
Outline: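 Tetracycline-induced HEK293 TREx cells expressing D2 receptor forced-coupled to calcium signalling, loaded with no-wash calcium dye. Compounds added and calcium flux read 180 s, then dopamine added at EC80 and read a further 180 s.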
Further: 0% is about no effect.

Structure (SMILES) | inhibition
CCOc1ccc(C(=O)NCC(=O)N2CCCCCCC2)cc1OCC | -3.78%
Cc1ccc(OCCC(=O)OCC(=O)N2c3ccccc3NC(=O)C2(C)C)cc1 | 21.8%
CN(C)C(=O)N=NC(=O)N(C)C | 6.75%
COc1ccc2cc1Oc1ccc(cc1)C[C@H]1c3cc(c(OC)cc3CCN1C)Oc1c(O)c(OC)cc3c1[C@H](C2)N(C)CC3 | -8.18%
c1ccc(COc2nsnc2N2CCOCC2)cc1 | -11.6%
O=S(=O)(NCCc1ccccn1)c1cc(Cl)cc(Cl)c1O | 0.268%
COc1ccccc1C(=O)NC(CCSC)C(=O)N1CCN(C/C=C/c2ccccc2)CC1 (centres undefined) | 3.22%
Cc1ccc(S(=O)(=O)CCC(=O)Nc2nnc(CC(C)C)s2)cc1 | -13.3%
O=C(Nc1ccccn1)C1CCN(S(=O)(=O)c2ccccc2)CC1 | 5.14%
CC(=O)N/C(=C/c1ccc(Cl)cc1)C(=O)NCCc1c[nH]c2ccccc12 | 31% (active)
NC(=O)c1ccsc1NC(=O)COC(=O)COc1ccc(C=O)cc1 | 0.0079%
C=C1CCC(N(O)c2cc(C)on2)C(=C)CCC2C1CC2(C)C (centres undefined) | -0.609%
O=[N+]([O-])c1ccccc1/C=C/CN1CCCC(CO)C1 (centres undefined) | 35.4% (active)
COc1cc(C(c2c(NC(=O)c3ccco3)sc(C)c2C)N2CCOCC2)cc(OC)c1OC (centres undefined) | -0.625%
O=C1c2oc3ccc(Br)cc3c(=O)c2C(c2cccc(F)c2)N1CCO (centres undefined) | 24.1%
CCOc1ccccc1OCCCNCc1ccccc1 | 50% (active)
CN(CC(=O)NCCc1ccc(F)cc1)CC(=O)Nc1ccc(F)c(F)c1F | -4.31%
COc1cc(OC)c2ccc(=O)oc2c1C(CCN1CCN(c2ccccc2)CC1)c1ccc2c(c1)OCO2 (centres undefined) | 94% (active)
CC(C)Cn1c(N2CCN(C(=O)/C=C/c3ccccc3)CC2)nc2ccccc21 | -10.5%
CCO[C@H]1OC(C(=O)N2CCCCCCC2)=C[C@@H](c2ccc(C(F)(F)F)cc2)[C@@H]1CCCO | 30.3% (active)
O=S(=O)(c1ccccc1)N1CCC(c2ccccc2)CC1 | 0.0462%
CCCc1nnc(NC(=O)CN2C(=O)c3ccccc3S2(=O)=O)s1 | 2.63%
CCS(=O)(=O)N1CCC(C(=O)N2CCN(c3ccccc3)CC2)CC1 | -2.98%
CCOC(=O)N1CCN(S(=O)(=O)c2ccc3c(c2)C(C)C(=O)N3)CC1 (centres undefined) | -7.55%
